From PubChem BioAssay AID652039 (The Scripps Research Institute Molecular Screening Center, 2013)
About 3,300 (0.89%) of roughly 370,000 compounds were called active.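 The calls were made as follows: active = activation above the mean of all tested compounds plus 3 SD, computed per campaign excluding outliers beyond control limits (cut at about 13% in these data); inactive = the rest.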 The list comes from a sample in which actives are over-represented; it also holds similar structures and randomly drawn compounds.

Molecular target: Kallikrein-7 (Homo sapiens) (UniProt P49862)
Sequence (P49862 whole entry, looked up): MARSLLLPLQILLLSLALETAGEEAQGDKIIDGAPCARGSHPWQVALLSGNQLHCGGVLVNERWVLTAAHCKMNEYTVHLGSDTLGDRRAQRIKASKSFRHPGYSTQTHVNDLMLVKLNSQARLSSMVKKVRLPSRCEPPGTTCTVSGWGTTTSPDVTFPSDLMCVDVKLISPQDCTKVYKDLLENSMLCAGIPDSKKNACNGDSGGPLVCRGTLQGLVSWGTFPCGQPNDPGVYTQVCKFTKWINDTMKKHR
Assay: activation of human kallikrein-7 proenzyme – biochemical, fluorescence intensity, primary screen (AID 652039)
Settings: purified proKLK7, EDANS-DABCYL substrate fluorescence; at 7 µM; hits give high values; 100% is mature enzyme control, 0% vehicle

activation, active:
CN(C)C(=O)c1coc2nc3ccccc3nc12 39.4%
CCCCN(C)CCCNC(=O)c1cc(-c2cccs2)nc2ccccc12 47.9%
O=C(NCCN1CCOCC1)c1cc(-c2cccs2)nc2ccccc12 18.3%
Cc1oc2nc(SCC(=O)Nc3ccc(S(N)(=O)=O)cc3)nc(NC(=O)c3ccccc3)c2c1C 16.3%
CN(CCc1ccccn1)S(=O)(=O)c1ccc2c3c(cccc13)C(=O)N2 41.6%
COC(=O)c1cnn2c(C(F)(F)F)cc(-c3ccco3)nc12 23.1%
Cc1cc(C)c(C#N)c(SCC(=O)NN2CC(=O)N(c3ccccc3F)CC2=O)n1 68.7%

activation, inactive:
CCCCNC(=O)C[C@H]1C[C@@]2(C(=O)OC)C(=C[C@H](COCc3ccccc3)O[C@@H]2C)N(Cc2ccc(Cl)cc2Cl)C1=O -0.06%
COC(=O)C1CN(CCc2ccccc2)CCS(=O)(=O)N1Cc1cccc(Cl)c1 (stereo not drawn) -0.14%
CCCc1nnc(NC(=O)CCC(=O)N2CCN(S(=O)(=O)c3ccc(OC)cc3)CC2)s1 -0.03%
CN(C)C(=O)c1cc(Br)ccc1Cl -0.57%
COc1ccc(C)cc1N(C)C(=O)c1coc(=O)c2ccccc12 0.1%
C=CCN(C)CC#Cc1ccccc1 -0.36%
CCCCCN1CCCCC(NC(=O)C(C)CCC)C1=O (stereo not drawn) 0.5%
O=C(CNS(=O)(=O)c1ccccc1F)N1CCN(c2ccccn2)CC1 -0.03%
CCOc1ccccc1-c1cc(C(=O)N/N=C(\C)c2cccnc2)c2ccccc2n1 -4.03%
O=C(NNC(=O)c1cc(-c2ccccc2Cl)nc2ccccc12)c1csc(N2CCOCC2)n1 -0.59%
O=C(NCCCN1CCOCC1)c1cnn2c(-c3ccccc3)cc(-c3ccccc3)nc12 -3.01%
CN(C)CCNC(=O)c1ccc(Cl)c2cc3ccccc3nc12 6.31%
CC(C)(C)C(=O)N1CCC[C@@]1(CO)C(=O)O 0.12%
Cc1cccc(C(=O)Nc2c(-c3ccc(F)cc3)nc3ncccn23)c1 8.91%
COc1cccc(CNC(=O)C2CCCN(c3nc4ccccc4o3)C2)c1OC (stereo not drawn) 0.61%
CC(=O)Nc1ccc(S(=O)(=O)Nc2ccc(-c3ccc4nnc(C)n4n3)cc2)cc1 0.05%
CN(C(=O)CCn1c(=S)oc2ccccc21)C1CCCCC1 -0.28%
Cc1ccccc1C(=O)O -0.39%
COC(=O)C12C=C3CC(c4ccccc4)=C3C(=O)N1Cc1[nH]c3ccccc3c1C2 (stereo not drawn) -0.28%
CCC(C)(C)NC(=O)C(c1ccccn1)N(C(=O)c1csnn1)c1ccccc1 (stereo not drawn) 0.19%
Cc1ccc(-n2c(SCC(=O)Nc3cccc4ccccc34)nnc2-c2ccco2)cc1 -0.44%
COc1cccc(-c2coc3cc4oc(=O)c(CC(=O)O)c(C)c4cc23)c1 0.62%
Cc1cccc(C)c1NC(=O)C(c1cccc(F)c1)N1CCN(C)CC1 (stereo not drawn) -0.04%
CCOC(=O)[C@]12CCCC=C1N(Cc1ccc(OC)cc1)C(=O)[C@@H]2CC(=O)NCc1cccs1 -0.38%
CN(C)c1ccc(NC(=O)NC2CCCCN(Cc3ccc(Cl)cc3)C2=O)cc1 (stereo not drawn) 0.67%
O=C1OCCN1C(=O)[C@H]1[C@H](c2ccccc2)C(c2ccc(F)cc2)=NN1c1ccccc1 -23.2%
Cc1ccccc1Nc1c(-c2ccccc2)nc2ncccn12 0.74%
COc1ccccc1C(=O)Nn1c(-c2cccs2)nc2ccccc2c1=O -0.4%
O=C1NC(c2ccncc2)Nc2sc3c(c21)CCCC3 (stereo not drawn) 1.14%
COc1cccc(C(=O)OCc2cc(=O)oc3c(C)c(C)ccc23)c1OC 0.12%
O=C(CSc1nnc(-c2ccccn2)n1-c1ccccc1)Nc1ccc2cn[nH]c2c1 0.28%
CN(C)c1cc(-c2ccc(F)cc2)oc(=O)c1Cl -0.37%
O=C1OCCN1C(=O)[C@H]1[C@H](c2ccc(Cl)cc2)C(c2cccc(Cl)c2)=NN1c1ccc(Br)cc1 -322%
CCCOc1ccc(Oc2c(Cl)cnn(Cc3cccc4ccccc34)c2=O)cc1 0.98%
COc1cc(C(=O)NC(=S)NCc2ccco2)cc(OC)c1OC 0.52%
O=C(NCc1cccs1)C1CCN(S(=O)(=O)c2ccccc2[N+](=O)[O-])CC1 0.23%
